In PubChem BioAssay (Tox21):
Inconclusive results are not listed. Activity calls are given as the source filed them. Calls come from the whole dose curve; as a rule, active = well fitted curve in the direction sought with a large enough effect in the repeat runs; inconclusive = weak or mixed curves; inactive = no such curve, though single readings can be large; an effect the other way counts as inactive or inconclusive.

How the values were obtained:
[1] = qHTS RealTime-Glo MT Cell Viability Assay in HepG2 cells - 40 hour (AID 1224870); note: nearly all actives have a fitted effect of over 50% in size
Summary of the method: (§1)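 HepG2 cells (600/well) mixed with RealTime-Glo MT reagent, settled 5 h at 37 C/5% CO2 before compound addition. Nonlytic NanoLuc luminescence from viable-cell prosubstrate reduction read repeatedly during 40 h treatment at 37 C.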

[2] = A CellTox Green Cytotoxicity Assay to monitor cytotoxicity in HEK293 cells - 40 hour (AID 1224871); note: nearly all actives have a fitted effect of over 45% in size
Summary of the method: (§2)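 Cytotoxicity was tracked continuously in HEK293 cells by a DNA-binding dye excluded from viable cells. Compounds were transferred in DMSO 5 h after seeding; fluorescence was recorded at intervals up to 40 h.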

[3] = qHTS RealTime-Glo MT Cell Viability Assay in HEK293 cells - 16 hour (AID 1224872); note: nearly all actives have a fitted effect of over 50% in size; note: potency is the fitted concentration of half-maximal effect; for activity change, negative = cytotoxicity: top concentration of the series differs between compounds
Summary of the method: (§3)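 HEK293 cells seeded with NanoLuc/prosubstrate reagent, rested 5 h at 37 C, then dosed and kept at 37 C up to 40 h. Nonlytic real-time luminescence from viable cells read at 0, 8, 16, 24, 32 and 40 h.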

[4] = qHTS RealTime-Glo MT Cell Viability Assay in HepG2 cells - 8 hour (AID 1224873); note: nearly all actives have a fitted effect of over 55% in size
Summary of the method: as §1

[5] = qHTS RealTime-Glo MT Cell Viability Assay in HEK293 cells - 40 hour (AID 1224874); conditions: RealTime-Glo luminescence; max response: stronger effect = lower value; note: nearly all actives have a fitted effect of over 50% in size; note: potency is the fitted concentration of half-maximal effect
Summary of the method: (§4)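 Nonlytic bioluminescent viability monitoring. HEK293 at 600 cells/well with reagent; 5 h settle; compound transfer by pintool; plates held at 37 C and read at set time points.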

[6] = A CellTox Green Cytotoxicity Assay to monitor cytotoxicity in HEK293 cells - 24 hour (AID 1224875); note: series mostly up to about 77 µM; nearly all actives have a fitted effect of over 45% in size
Summary of the method: as §2

[7] = A CellTox Green Cytotoxicity Assay to monitor cytotoxicity in HepG2 cells - 16 hour (AID 1224876); note: nearly all actives have a fitted effect of over 45% in size
Summary of the method: (§5)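 Real-time, homogeneous cytotoxicity readout: dead-cell DNA staining by CellTox Green in HepG2 monolayers, fluorescence measured at timed intervals up to 40 h of continuous compound exposure.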

[8] = qHTS RealTime-Glo MT Cell Viability Assay in HepG2 cells - 32 hour (AID 1224877); note: nearly all actives have a fitted effect of over 55% in size
Summary of the method: (§6)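 HepG2 cells (600/well) were dispensed with RealTime-Glo reagents, incubated 5 h at 37 °C, then treated with compounds in DMSO for up to 40 h. Nonlytic NanoLuc luminescence reflecting viable cells was read at each stated time point.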

[9] = A CellTox Green Cytotoxicity Assay to monitor cytotoxicity in HepG2 cells - 24 hour (AID 1224878); note: nearly all actives have a fitted effect of over 45% in size
Summary of the method: as §5

[10] = A CellTox Green Cytotoxicity Assay to monitor cytotoxicity in HepG2 cells - 40 hour (AID 1224879); note: nearly all actives have a fitted effect of over 40% in size
Summary of the method: as §5

[11] = qHTS RealTime-Glo MT Cell Viability Assay in HEK293 cells - 0 hour (AID 1224880)
Summary of the method: as §4

[12] = A CellTox Green Cytotoxicity Assay to monitor cytotoxicity in HEK293 cells - 32 hour (AID 1224881); note: nearly all actives have a fitted effect of over 40% in size
Summary of the method: as §2

[13] = A CellTox Green Cytotoxicity Assay to monitor cytotoxicity in HepG2 cells - 0 hour (AID 1224882); note: nearly all actives have a fitted effect of over 35% in size
Summary of the method: as §5

[14] = A CellTox Green Cytotoxicity Assay to monitor cytotoxicity in HepG2 cells - 32 hour (AID 1224883); note: nearly all actives have a fitted effect of over 50% in size
Summary of the method: as §5

[15] = A CellTox Green Cytotoxicity Assay to monitor cytotoxicity in HEK293 cells - 8 hour (AID 1224884); note: nearly all actives have a fitted effect of over 35% in size
Summary of the method: as §2

[16] = qHTS RealTime-Glo MT Cell Viability Assay in HepG2 cells - 16 hour (AID 1224885); note: nearly all actives have a fitted effect of over 50% in size
Summary of the method: as §6

[17] = qHTS RealTime-Glo MT Cell Viability Assay in HEK293 cells - 8 hour (AID 1224887); note: nearly all actives have a fitted effect of over 50% in size; note: potency is the fitted concentration of half-maximal effect; for activity change, negative = cytotoxicity: top concentration of the series differs between compounds
Summary of the method: as §4

[18] = qHTS RealTime-Glo MT Cell Viability Assay in HepG2 cells - 0 hour (AID 1224889); note: nearly all actives have a fitted effect of over 50% in size
Summary of the method: as §6

[19] = qHTS RealTime-Glo MT Cell Viability Assay in HEK293 cells - 24 hour (AID 1224886); note: nearly all actives have a fitted effect of over 50% in size; note: potency is the fitted concentration of half-maximal effect; for activity change, negative = cytotoxicity: top concentration of the series differs between compounds
Summary of the method: as §3

[20] = A CellTox Green Cytotoxicity Assay to monitor cytotoxicity in HEK293 cells - 16 hour (AID 1224888); note: nearly all actives have a fitted effect of over 35% in size
Summary of the method: as §2
% is set by controls: 0 for no effect and ±100 for the full control effect.

CCCCCCC/C=C/C=O
inactive: Potency [1] | Potency [2] | Potency [3] | outcome [4] | max response [5] 6.61% | Potency [6] | Potency [7] | Potency [8] | Potency [9] | Potency [10] | Potency [11] | Potency [12] | Potency [13] | Potency [14] | Potency [15] | outcome [16] | Potency [17] | Potency [18]

CC(=O)Nc1ccn(C2COC(COC(=O)c3ccccc3)O2)c(=O)n1 (stereo unspecified)
inactive: Potency [1] | Potency [2] | Potency [3] | outcome [4] | max response [5] 3.96% | Potency [6] | Potency [7] | Potency [8] | Potency [9] | Potency [10] | Potency [11] | Potency [12] | Potency [13] | Potency [14] | Potency [15] | outcome [16] | Potency [19] | Potency [17] | Potency [20] | Potency [18]

CCc1ccc2c(c1)C(=O)c1ccccc1C2=O
inactive: Potency [1] | Potency [2] | Potency [3] | outcome [4] | max response [5] 11.6% | Potency [6] | Potency [7] | Potency [8] | Potency [9] | Potency [10] | Potency [11] | Potency [12] | Potency [13] | Potency [14] | Potency [15] | outcome [16] | Potency [19] | Potency [17] | Potency [20] | Potency [18]

CCC[Si](OC)(OC)OC
inactive: Potency [1] | Potency [2] | Potency [3] | outcome [4] | max response [5] -8.66% | Potency [6] | Potency [7] | Potency [8] | Potency [9] | Potency [10] | Potency [11] | Potency [12] | Potency [13] | Potency [14] | Potency [15] | outcome [16] | Potency [17] | Potency [20] | Potency [18]

O=C(O)c1ccncc1
inactive: Potency [1] | Potency [2] | Potency [3] | outcome [4] | max response [5] 9.67% | Potency [6] | Potency [7] | Potency [8] | Potency [9] | Potency [10] | Potency [11] | Potency [12] | Potency [13] | Potency [14] | Potency [15] | outcome [16] | Potency [19] | Potency [17] | Potency [20] | Potency [18]

CO[C@@H]1[C@@H](O[C@@H]2O[C@H](C)[C@@H](O[C@H]3C[C@@](C)(O)[C@@H](O)[C@H](C)O3)[C@H](N(C)C)[C@H]2O)[C@@H](CC=O)C[C@@H](C)[C@@H](O[C@@H]2CC[C@H](N(C)C)[C@@H](C)O2)/C=C/C=C/C[C@@H](C)OC(=O)C[C@H]1OC(C)=O
inactive: Potency [1] | Potency [2] | Potency [3] | outcome [4] | max response [5] 1.04% | Potency [6] | Potency [7] | Potency [8] | Potency [9] | Potency [10] | Potency [11] | Potency [12] | Potency [13] | Potency [14] | Potency [15] | outcome [16] | Potency [19] | Potency [17] | Potency [20] | Potency [18]

CCCCCCCCCCCC(=O)OCC
inactive: Potency [1] | Potency [2] | Potency [3] | outcome [4] | max response [5] 3.23% | Potency [6] | Potency [7] | Potency [8] | Potency [9] | Potency [10] | Potency [11] | Potency [12] | Potency [13] | Potency [14] | Potency [15] | outcome [16] | Potency [19] | Potency [17] | Potency [20] | Potency [18]

FC1(F)C(F)(F)C(F)(F)C2(F)C(F)(C1(F)F)C(F)(F)C(F)(F)C1(F)C(F)(F)C(F)(F)C(F)(F)C(F)(F)C12F (stereo unspecified)
inactive: Potency [1] | Potency [2] | Potency [3] | outcome [4] | max response [5] 0.279% | Potency [6] | Potency [7] | Potency [8] | Potency [9] | Potency [10] | Potency [11] | Potency [12] | Potency [13] | Potency [14] | Potency [15] | outcome [16] | Potency [19] | Potency [17] | Potency [20] | Potency [18]

O=C(O)c1ccc(O)c(O)c1
inactive: Potency [1] | Potency [2] | Potency [3] | outcome [4] | max response [5] -5.14% | Potency [6] | Potency [7] | Potency [8] | Potency [9] | Potency [10] | Potency [11] | Potency [12] | Potency [13] | Potency [14] | Potency [15] | outcome [16] | Potency [19] | Potency [17] | Potency [20] | Potency [18]

CO[C@@H]1COCC[C@@H]1N[C@@H]1CC[C@@](C(=O)N2CCc3ncc(C(F)(F)F)cc3C2)(C(C)C)C1
inactive: Potency [1] | Potency [2] | outcome [4] | Potency [6] | Potency [7] | Potency [8] | Potency [9] | Potency [10] | Potency [11] | Potency [12] | Potency [13] | Potency [14] | Potency [15] | outcome [16] | Potency [20] | Potency [18]
active: Potency [3] 17.3 µM | Potency [5] 17.3 µM | Potency [19] 17.3 µM | Potency [17] 15.4 µM

CCCCCCCCCCCCCCCCCCCl
inactive: activity change, negative = cytotoxic [1] 2.37% [at 6.97 µM] | cytotoxicity increase [2] -1.51% [at 6.97 µM] | activity change, negative = cytotoxicity [3] 3.04% [at 6.97 µM] | viability change, negative = cytotoxic [4] -0.0977% [at 6.97 µM] | max response [5] 5.75% | activity change [6] 2.36% [at 6.97 µM, stronger effect = higher value] | cytotoxicity increase [7] -7.85% [at 6.97 µM] | activity change, negative = cytotoxic [8] 2.68% [at 6.97 µM] | cytotoxicity [9] -10.6% [at 6.97 µM] | cytotoxicity increase [10] -13.3% [at 6.97 µM] | activity change, negative = cytotoxicity [11] 8.32% [at 6.97 µM] | cytotoxicity increase [12] 3.09% [at 6.97 µM] | cytotoxicity [13] 0.682% [at 6.97 µM] | cytotoxicity increase [14] -12.9% [at 6.97 µM] | cytotoxicity increase [15] 13.7% [at 6.97 µM] | activity change, negative = cytotoxic [16] -0.256% [at 6.97 µM] | activity change, negative = cytotoxicity [19] 2.37% [at 6.97 µM] | activity change, negative = cytotoxicity [17] 0.0634% [at 6.97 µM] | activity change [20] 11.7% [at 6.97 µM, stronger effect = higher value] | activity change, negative = cytotoxicity [18] 4.46% [at 6.97 µM]

C1CCN(CN2CCCCC2)CC1
inactive: Potency [1] | Potency [2] | Potency [3] | outcome [4] | max response [5] 7.66% | Potency [6] | Potency [7] | Potency [8] | Potency [9] | Potency [10] | Potency [11] | Potency [12] | Potency [13] | Potency [14] | Potency [15] | outcome [16] | Potency [19] | Potency [17] | Potency [20] | Potency [18]

CC(=O)Nc1ccccc1O
inactive: Potency [1] | Potency [2] | Potency [3] | outcome [4] | max response [5] 2.65% | Potency [6] | Potency [7] | Potency [8] | Potency [9] | Potency [10] | Potency [12] | Potency [13] | Potency [14] | Potency [15] | outcome [16] | Potency [19] | Potency [17] | Potency [20] | Potency [18]
